# Where “and” joins values, the source holds several entries; their conditions need not be identical. Equal values may be shown once. About 2,000 (36%) of roughly 5,500 compounds were called active. Roughly 18% stayed inconclusive and do not appear here. Cut-off read from the data, not from the text of the source: active = normalized growth mostly below about 0.91 (no sharp cut-off); inconclusive = no clear call, values can overlap the other calls; inactive = mostly above about 0.92. Some of the results follow.
# Assay: chemical genetic growth profiling, strain panel (AID 1159580);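 note: tested at 20 µM; growth read once vehicle control cultures reached saturation at 30 °C; 1 = growth at the plate median or of vehicle wells; lower values mean less growth of the strain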
# Details: S. cerevisiae deletion strains, growth OD
smiles,measurement,setting,value
COc1cc(OC)c2c(=O)c(O)c(-c3ccc(OC)c(OC)c3)oc2c1,normalized growth,"locus YAL021C, strain ccr4, stronger effect = lower value",0.741 (active)
same,normalized growth,"locus YAL026C, strain drs2, stronger effect = lower value",0.852 (active)
same,normalized growth,"locus YAL030W, strain snc1, stronger effect = lower value",0.904 (active)
same,normalized growth,"locus YBL061C, strain skt5, stronger effect = lower value",0.901 (active)
same,normalized growth,"locus YBR009C, strain hhf1, stronger effect = lower value",0.903 (active)
same,normalized growth,"locus YBR021W, strain FUR4, stronger effect = lower value",0.922 (inactive)
same,normalized growth,"locus YBR023C, strain chs3, stronger effect = lower value",0.827 (active)
same,normalized growth,"locus YBR171W, strain sec66, stronger effect = lower value",0.942 (inactive)
same,normalized growth,"locus YBR229C, strain ROT2, stronger effect = lower value",0.648 (active)
same,normalized growth,"locus YBR231C, strain swc5, stronger effect = lower value",0.77 (active)
same,normalized growth,"locus YBR279W, strain paf1, stronger effect = lower value",0.913 (active)
same,normalized growth,"locus YCL011C, strain gbp2, stronger effect = lower value",0.916 (inactive)
same,normalized growth,"locus YCL016C, strain dcc1, stronger effect = lower value",0.934 (inactive)
same,normalized growth,"locus YCL029C, strain bik1, stronger effect = lower value",0.768 (active)
same,normalized growth,"locus YCL069W, strain vba3, stronger effect = lower value",0.973 (inactive)
same,normalized growth,"locus YCR088W, strain abp1, stronger effect = lower value",0.958 (inactive)
same,normalized growth,"locus YDL005C, strain med2, stronger effect = lower value",0.982 (inactive)
same,normalized growth,"locus YDL035C, strain GPR1, stronger effect = lower value",0.31 (active)
same,normalized growth,"locus YDL040C, strain nat1, stronger effect = lower value",0.978 (inactive)
same,normalized growth,"locus YDL074C, strain BRE1, stronger effect = lower value",0.402 (active)
same,normalized growth,"locus YDL101C, strain DUN1, stronger effect = lower value",0.396 (active)
same,normalized growth,"locus YDL134C, strain PPH21, stronger effect = lower value",0.369 (active)
same,normalized growth,"locus YDL185W, strain tfp1, stronger effect = lower value",0.94 (inactive)
same,normalized growth,"locus YDL192W, strain arf1, stronger effect = lower value",0.719 (active)
same,normalized growth,"locus YDR001C, strain nth1, stronger effect = lower value",0.964 (inactive)
same,normalized growth,"locus YDR069C, strain doa4, stronger effect = lower value",0.496 (active)
same,normalized growth,"locus YDR101C, strain arx1, stronger effect = lower value",0.811 (active)
same,normalized growth,"locus YDR137W, strain rgp1, stronger effect = lower value",0.904 (inactive)
same,normalized growth,"locus YDR159W, strain sac3, stronger effect = lower value",0.992 (inactive)
same,normalized growth,"locus YDR162C, strain NBP2, stronger effect = lower value",0.132 (active)
same,normalized growth,"locus YDR195W, strain ref2",0.984 (inactive)
same,normalized growth,"locus YDR297W, strain sur2, stronger effect = lower value",0.841 (active)
same,normalized growth,"locus YDR318W, strain mcm21, stronger effect = lower value",0.788 (active)
same,normalized growth,"locus YDR334W, strain swr1, stronger effect = lower value",0.856 (active)
same,normalized growth,"locus YDR335W, strain msn5, stronger effect = lower value",0.878 (active)
same,normalized growth,"locus YDR388W, stronger effect = lower value",0.844 (active)
same,normalized growth,"locus YDR392W, strain spt3, stronger effect = lower value",0.943 (inactive)
same,normalized growth,"locus YDR502C, strain sam2, stronger effect = lower value",0.667 (active)
same,normalized growth,"locus YEL003W, strain gim4, stronger effect = lower value",0.876 (active)
same,normalized growth,"locus YEL037C, strain rad23, stronger effect = lower value",0.926 (inactive)
same,normalized growth,"locus YEL061C, strain CIN8 (second series), stronger effect = lower value",0.98 (inactive)
same,normalized growth,"locus YER015W, strain faa2, stronger effect = lower value",0.82 (active)
same,normalized growth,"locus YER016W, strain bim1, stronger effect = lower value",0.942 (inactive)
same,normalized growth,"locus YER110C, stronger effect = lower value",1.02 (inactive)
same,normalized growth,"locus YER111C, strain swi4, stronger effect = lower value",0.835 (active)
same,normalized growth,"locus YER155C, strain BEM2 (second series), stronger effect = lower value",0.936 (inactive)
same,normalized growth,"locus YER155C, strain BEM2, stronger effect = lower value",0.664 (active)
same,normalized growth,"locus YER167W, strain BCK2, stronger effect = lower value",0.631 (active)
same,normalized growth,"locus YFR010W, strain ubp6, stronger effect = lower value",0.852 (active)
same,normalized growth,"locus YGL078C, strain dbp3, stronger effect = lower value",0.978 (inactive)
same,normalized growth,"locus YGL167C, strain pmr1, stronger effect = lower value",0.938 (inactive)
same,normalized growth,"locus YGL173C, strain kem1, stronger effect = lower value",0.78 (active)
same,normalized growth,"locus YGL227W, strain vid30, stronger effect = lower value",0.986 (inactive)
same,normalized growth,"locus YGL240W, strain doc1, stronger effect = lower value",0.993 (inactive)
same,normalized growth,"locus YGL248W, strain PDE1, stronger effect = lower value",0.46 (active)
same,normalized growth,"locus YGL253W, strain hxk2, stronger effect = lower value",0.889 (active)
same,normalized growth,"locus YGR078C, strain PAC10, stronger effect = lower value",0.591 (active)
same,normalized growth,"locus YGR135W, strain pre9, stronger effect = lower value",0.689 (active)
same,normalized growth,"locus YGR252W, strain gcn5, stronger effect = lower value",0.85 (inactive)
same,normalized growth,"locus YHR013C, strain ard1, stronger effect = lower value",0.868 (inactive)
same,normalized growth,"locus YHR027C, strain rpn1, stronger effect = lower value",0.695 (active)
same,normalized growth,"locus YHR030C, strain SLT2, stronger effect = lower value",0.971 (inactive)
same,normalized growth,"locus YHR079C, strain IRE1 (second series), stronger effect = lower value",0.77 (active)
same,normalized growth,"locus YHR079C, strain IRE1, stronger effect = lower value",0.996 (inactive)
same,normalized growth,"locus YHR094C, strain hxt1, stronger effect = lower value",0.864 (active)
same,normalized growth,"locus YHR129C, strain ARP1, stronger effect = lower value",0.589 (active)
same,normalized growth,"locus YHR142W, strain chs7, stronger effect = lower value",0.82 (active)
same,normalized growth,"locus YHR200W, strain rpn10, stronger effect = lower value",0.784 (active)
same,normalized growth,"locus YIL066C, strain RNR3, stronger effect = lower value",0.46 (active)
same,normalized growth,"locus YIL073C, strain SPO22, stronger effect = lower value",0.163 (active)
same,normalized growth,"locus YIL125W, strain kgd1, stronger effect = lower value",0.916 (active)
same,normalized growth,"locus YIR030C, strain dcg1, stronger effect = lower value",0.873 (active)
same,normalized growth,"locus YJL092W, strain hpr5, stronger effect = lower value",0.959 (inactive)
same,normalized growth,"locus YJL095W, strain BCK1 (second series), stronger effect = lower value",0.921 (active)
same,normalized growth,"locus YJL095W, strain BCK1, stronger effect = lower value",0.264 (active) and 0.97 (inactive)
same,normalized growth,"locus YJL115W, strain asf1, stronger effect = lower value",0.973 (inactive)
same,normalized growth,"locus YJL129C, strain trk1, stronger effect = lower value",1.01 (inactive)
same,normalized growth,"locus YJL134W, strain LCB3, stronger effect = lower value",0.608 (active)
same,normalized growth,"locus YJL154C, strain vps35, stronger effect = lower value",0.968 (inactive)
same,normalized growth,"locus YJL164C, strain tpk1, stronger effect = lower value",0.758 (active)
same,normalized growth,"locus YJL166W, strain qcr8, stronger effect = lower value",0.934 (inactive)
same,normalized growth,"locus YJL168C, strain set2, stronger effect = lower value",0.929 (active)
same,normalized growth,"locus YJL187C, strain SWE1 (second series), stronger effect = lower value",0.17 (active)
same,normalized growth,"locus YJR043C, strain POL32, stronger effect = lower value",0.238 (active)
same,normalized growth,"locus YJR066W, strain TOR1, stronger effect = lower value",0.943 (inactive)

# Reference: PubChem BioAssay AID1159580 (chemical genetic matrix, 2015)
